± gives the standard deviation of the averaged measurements.
How the values were obtained:
Conditions in all cases: concentration: 10 µM; 24 h
[1] = tested on: HCC1569; experiment: cell number relative to DMSO (% of DMSO); higher = more cells (less growth inhibition / toxicity)
How it was run: (§1)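 HCC1569 and TDF cells were seeded at 800 per well in 384-well plates in RPMI with 10% FBS and treated with compounds at 10 µM for 24 h at 37 °C, in triplicate. After fixation in 3.7% formaldehyde, cells were stained with a rabbit anti-H1.0 antibody, an AlexaFluor 647 secondary and DAPI, and six fields per well were imaged at ×10. H1.0 nuclear intensity or cell number is given as percent of the plate control, using the median of replicates, with HCC1569 values smoothed for positional effects.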

[2] = tested on: TDF; experiment: as above
How it was run: as §1

[3] = tested on: TDF; experiment: H1.0 immunofluorescence intensity relative to DMSO (% of DMSO); higher = stronger H1.0 induction, active = 120 or more
How it was run: as §1

[4] = tested on: HCC1569; experiment: H1.0 immunofluorescence intensity relative to DMSO (% of DMSO); higher = stronger H1.0 induction, active = 140 or more
How it was run: as §1
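For H1.0 immunofluorescence intensity relative to DMSO in this document: TDF is a line of transformed human dermal fibroblasts of mesenchymal origin.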
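For cell number relative to DMSO in this document: TDF denotes transformed human dermal fibroblasts of mesenchymal origin.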

## CCCCCCCCC=CCCCCCCCCCCCC(=O)O [13(Z)-Docosenoic acid]
[1]
  cell number: 104
[2]
  cell number: 108
[3]
  H1.0 immunofluorescence intensity: 95.2 (inactive)
[4]
  H1.0 immunofluorescence intensity: 102 (inactive)

## CCCCCCC=CCCCCCCCCCC(=O)O [11(E)-Octadecenoic acid]
[1]
  cell number: 101
[2]
  cell number: 99.5
[3]
  H1.0 immunofluorescence intensity: 105 (inactive)
[4]
  H1.0 immunofluorescence intensity: 103 (inactive)

## COc1cc2nc(N3CCN(C(=O)c4ccco4)CC3)nc(N)c2cc1OC.Cl [Prazosin.HCl]
[1]
  cell number: 107
[2]
  cell number: 105
[3]
  H1.0 immunofluorescence intensity: 92 (inactive)
[4]
  H1.0 immunofluorescence intensity: 95.8 (inactive)

## Cl.N=c1c[n+](N2CCOCC2)[n-]o1 [3-Morpholinosydnonimine hydrochloride]
[1]
  cell number: 104
[2]
  cell number: 108
[3]
  H1.0 immunofluorescence intensity: 94.1 (inactive)
[4]
  H1.0 immunofluorescence intensity: 88.8 (inactive)

## Cl.N[C@@H](Cc1cnc[nH]1)C(=O)O [L-Histidine hydrochloride]
[1]
  cell number: 101
[2]
  cell number: 109
[3]
  H1.0 immunofluorescence intensity: 99 (inactive)
[4]
  H1.0 immunofluorescence intensity: 95.8 (inactive)

## S=C([S-])OC1CC2CC1C1CCCC21.[K+] [D-609 potassium]
[1]
  cell number: 100
[2]
  cell number: 104
[3]
  H1.0 immunofluorescence intensity: 95.2 (inactive)
[4]
  H1.0 immunofluorescence intensity: 102 (inactive)

## Cl.N=C(N)c1ccccc1 [Benzamidine hydrochloride]
[1]
  cell number: 100
[2]
  cell number: 103
[3]
  H1.0 immunofluorescence intensity: 94 (inactive)
[4]
  H1.0 immunofluorescence intensity: 85.3 (inactive)

## NCC1OC(OC2C(CO)OC(OC3C(O)C(N)CC(N)C3OC3OC(CN)C(O)C(O)C3N)C2O)C(N)C(O)C1O (stereo unspecified) [Neomycin]
[1]
  cell number: 99.58 ± 0.33
[2]
  cell number: 93.4 ± 5.1
[3]
  H1.0 immunofluorescence intensity: 100 (inactive)
[4]
  H1.0 immunofluorescence intensity: 91.8 (inactive)

## CN1CCCC1c1cccnc1.O=C(O)C(O)C(O)C(=O)O.O=C(O)C(O)C(O)C(=O)O (single isomer, unassigned; (-)) [(-)-Nicotine hydrogen tartrate salt]
[1]
  cell number: 102
[2]
  cell number: 103
[3]
  H1.0 immunofluorescence intensity: 90 (inactive)
[4]
  H1.0 immunofluorescence intensity: 99.2 (inactive)

## CN(c1ncccc1CNc1nc(Nc2ccc3c(c2)CC(=O)N3)ncc1C(F)(F)F)S(C)(=O)=O
[1]
  cell number: 54.6
[2]
  cell number: 32.3
[3]
  H1.0 immunofluorescence intensity: 116 (inactive)
[4]
  H1.0 immunofluorescence intensity: 118 (inactive)

## COC(=O)N=NC=C1C=[N+]([O-])c2ccccc2N1O [Carbadox]
[1]
  cell number: 104
[2]
  cell number: 101
[3]
  H1.0 immunofluorescence intensity: 95.8 (inactive)
[4]
  H1.0 immunofluorescence intensity: 92.8 (inactive)

## Cc1c2c(c(O)c3c(O)cccc13)C(=O)OC2C1C(O)C(=O)C(C(N)=O)=C(O)C1N(C)C (racemic)
[1]
  cell number: 93.9
[2]
  cell number: 93.1
[3]
  H1.0 immunofluorescence intensity: 96.4 (inactive)
[4]
  H1.0 immunofluorescence intensity: 102 (inactive)

## CCCc1cc(C(N)=S)ccn1 [Prothionamide]
[1]
  cell number: 106
[2]
  cell number: 97.3
[3]
  H1.0 immunofluorescence intensity: 99.4 (inactive)
[4]
  H1.0 immunofluorescence intensity: 103 (inactive)

## CN1C(CC(=O)c2ccccc2)CCCC1CC(O)c1ccccc1.Cl (stereo not drawn) [alpha-Lobeline hydrochloride]
[1]
  cell number: 99.3
[2]
  cell number: 108
[3]
  H1.0 immunofluorescence intensity: 93.7 (inactive)
[4]
  H1.0 immunofluorescence intensity: 103 (inactive)

## COc1ccc(-c2cc(=S)ss2)cc1 [Anethole trithione]
[1]
  cell number: 93.6
[2]
  cell number: 104
[3]
  H1.0 immunofluorescence intensity: 98.2 (inactive)
[4]
  H1.0 immunofluorescence intensity: 103 (inactive)

## CCc1[nH]c(-c2ccc(OC)cc2)nc1-c1ccncc1
[1]
  cell number: 98.5
[2]
  cell number: 99.6
[3]
  H1.0 immunofluorescence intensity: 97 (inactive)
[4]
  H1.0 immunofluorescence intensity: 120 (inactive)

## O=c1[nH]c2ccccc2n1CCN1CCN(c2cccc(C(F)(F)F)c2)CC1
[1]
  cell number: 103
[2]
  cell number: 111
[3]
  H1.0 immunofluorescence intensity: 95.8 (inactive)
[4]
  H1.0 immunofluorescence intensity: 101 (inactive)

## CCCCC=CCCCCCCCCC(=O)O [10(E)-Pentadecenoic acid]
[1]
  cell number: 103
[2]
  cell number: 95.8
[3]
  H1.0 immunofluorescence intensity: 110 (inactive)
[4]
  H1.0 immunofluorescence intensity: 101 (inactive)

## CC1=NS(=O)(=O)c2cc(Cl)ccc2N1 [Diazoxide]
[1]
  cell number: 101.1 ± 0.59
[2]
  cell number: 111 ± 7.2
[3]
  H1.0 immunofluorescence intensity: 101 (inactive)
[4]
  H1.0 immunofluorescence intensity: 101 (inactive)

## O=C1Nc2ccccc2C1=C1Nc2ccccc2C1=O [Indirubin]
[1]
  cell number: 97.2
[2]
  cell number: 94.7
[3]
  H1.0 immunofluorescence intensity: 105 (inactive)
[4]
  H1.0 immunofluorescence intensity: 102 (inactive)

## CCCOC(=O)c1cc(O)c(O)c(O)c1 [N-Propyl gallate]
[1]
  cell number: 89
[2]
  cell number: 91
[3]
  H1.0 immunofluorescence intensity: 100 (inactive)
[4]
  H1.0 immunofluorescence intensity: 107 (inactive)

## CCCn1c(=O)c2[nH]c(C3CCCC3)nc2n(CCC)c1=O [8-Cyclopentyl-1,3-dipropylxanthine]
[1]
  cell number: 101
[2]
  cell number: 92.5
[3]
  H1.0 immunofluorescence intensity: 99.5 (inactive)
[4]
  H1.0 immunofluorescence intensity: 93.7 (inactive)

## N#CC(=C(N)Sc1ccc(N)cc1)c1ccccc1C(F)(F)F
[1]
  cell number: 102
[2]
  cell number: 115
[3]
  H1.0 immunofluorescence intensity: 90.6 (inactive)
[4]
  H1.0 immunofluorescence intensity: 126 (inactive)

## Cc1ccc(N(CC2=NCCN2)c2cccc(O)c2)cc1 [Phentolamine]
[1]
  cell number: 107
[2]
  cell number: 100
[3]
  H1.0 immunofluorescence intensity: 99.7 (inactive)
[4]
  H1.0 immunofluorescence intensity: 96.6 (inactive)

Source: the supplement of paper PMC7156485
